Screens deposited in PubChem by National Center for Advancing Translational Sciences (NCATS).
A selection: hits, their analogues and other compounds. The true share with any hit is near 5.9%.
FBPA coupling cs: coupling enzyme interference in Giardia aldolase counter-screen | coupling enzyme system counterscreen, AmpLite Red fluorescence | activity change, negative = inhibition, % at 58.2 µM, hits read low | hit rate 0.67% among 290,000; in the data active = activity change below about -30%
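Counterscreen lacking aldolase: glyceraldehyde-3-phosphate coupling-enzyme reagent preincubated 10 min at RT with compound (at 57.5 uM final), then substrate/coupling system with AmpLite Red added; fluorescence read at 525/598 nm after 20 min RT.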
TrxR1 substrate: is turned over as a substrate by rat TrxR1; O89049; purified TrxR1 substrate turnover, NADPH consumption readout; Potency, µM (titrated, usually from 114 µM), inactives show top-dose activity change, negative = substrate turnover; hit rate 0.01% among 390,000; note: potency is the fitted concentration of half-maximal effect; nearly all actives have a fitted effect of over 50% in size
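Rat TrxR1, dispensed at 90 nM, was prereduced with 400 uM NADPH (final) for 5 min at ~22 deg C, then incubated with compound 15 min before 400 uM selenite. A first-read NADPH fluorescence drop versus no-compound background flagged substrates.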
RORgamma inh: blocks mouse ROR gamma transcriptional activity. P51450. Drosophila S2 Gal4-RORgamma UAS-luciferase reporter, 20 h. Potency, µM (series often up to 53.6 µM), for inactives: at the top dose activity change, negative = inhibition, usual class: inhibitors. hit rate 5.4% among 310,000; note: potency is the fitted concentration of half-maximal effect; nearly all actives have a fitted effect of over 60% in size
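Compounds are pin-transferred onto Drosophila Schneider cells expressing a copper-inducible Gal4–ROR gamma transactivation domain fusion. After 1 hr, copper sulfate is added to 700 uM final; luciferase is read 20 hr later.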
rTrxR1 inhibitor: rat TrxR1 inhibition; O89049; recombinant rTrxR1, NADPH fluorescence consumption, selenite substrate; Potency, µM (doses to about 114 µM), for the others: top-dose activity change, negative = inhibition, hits mostly inhibitors; hit rate 1% among 390,000; AID 588453; note: potency is the fitted concentration of half-maximal effect; nearly all actives have a fitted effect of over 65% in size
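Rat TrxR1 (90 nM in the dispensed reagent) was pre-reduced with 400 uM NADPH for 5 min at room temperature, then incubated with compound for 15 min. After 400 uM selenite was added, NADPH fluorescence (Ex 340/Em 450 nm) was followed for 8 min.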
GALK inhibitor: blocks human galactokinase activity | Purified GALK, Kinase-Glo residual ATP luminescence | hit rate 0.007% among 270,000 | Potency, µM (titrated, usually from 57.5 µM), for inactives: top-dose activity change, negative = inhibition, most hits filed as inhibitors | P51570 | AID 1868; note: potency is the fitted concentration of half-maximal effect
Target sequence (P51570 whole entry, looked up): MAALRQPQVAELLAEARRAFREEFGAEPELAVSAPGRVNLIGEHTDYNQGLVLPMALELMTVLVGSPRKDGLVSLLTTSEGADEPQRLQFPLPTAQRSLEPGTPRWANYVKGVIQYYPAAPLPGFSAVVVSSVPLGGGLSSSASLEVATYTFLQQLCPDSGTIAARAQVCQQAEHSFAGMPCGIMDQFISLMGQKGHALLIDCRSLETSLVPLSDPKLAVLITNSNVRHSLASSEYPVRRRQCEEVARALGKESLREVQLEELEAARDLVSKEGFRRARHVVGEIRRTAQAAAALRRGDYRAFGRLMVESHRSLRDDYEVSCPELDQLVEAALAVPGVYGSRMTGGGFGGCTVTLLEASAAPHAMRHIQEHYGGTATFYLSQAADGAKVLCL
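5 nM enzyme, 35 uM ATP, 100 uM galactose, 20 mM HEPES pH8.0, 5 mM MgCl2; 1 h RT; residual ATP by Kinase-Glo Plus luminescence, qHTS format.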
Gal4-VP16 FLuc: Gal4-VP16 reporter inhibition counter-screen | Drosophila S2 Gal4-VP16 UAS-luciferase, luminescence, 20 h | Potency, µM (top dose mostly 53.6 µM), for the others: top-dose activity, negative = inhibition, most hits filed as inhibitors | hit rate 3.5% among 310,000 | AID 2546;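 note: Gal4-VP16 expression switched on by copper sulfate through the metallothionein promoter; potency is the fitted concentration of half-maximal effect; nearly all actives have a fitted effect of over 50% in size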
The depositor's hits bear a star; ? = inconclusive; nt = not tested or not shown; ! = not active in a repeat; [ ] = remark or other dose. Unless noted, calls come from the whole dose curve; as a rule, active = well fitted curve in the direction sought with a large enough effect; inconclusive = small, poorly fitted or top-dose-only effect, or another doubt; inactive = no such curve, though single readings can be large; an effect the other way counts as inactive or inconclusive. % is set by controls: 0 for no effect and ±100 for the full control effect.

SMILES	FBPA coupling cs	TrxR1 substrate	RORgamma inh	rTrxR1 inhibitor	GALK inhibitor	Gal4-VP16 FLuc
CC(C)C[C@H](NC(=O)c1nc[nH]c1C(=O)NC(c1ccccc1)c1ccccc1)C(=O)OCc1ccccc1	-11	7%[57.1 µM]	2.5µM*	32%	0%	4.5µM*
CC1=CC(C)(C)N2C(=O)C(=Nc3ccc(O)cc3)c3cccc1c32	-45*	-12%	-14%	?	2%	?
COc1ccc(-n2ncc3c(N(C)C4CCCCC4)ncnc32)cc1	-4	13%	0.25µM*	13%	nt	8.9µM*
FC(F)(F)c1cccc(N2CCc3cn[nH]c32)c1	0	17%[57.1 µM]	?	6%[57.1 µM]	1%	-18%
Cc1ccc(CN(CC2CCCO2)C(=O)CN2C(=O)C(C(C)C)Oc3ccccc32)o1 (stereo not drawn)	4	-2%	-1%[10 µM]	10µM*	5%	6%
Oc1c(N=NC(=S)Nc2ccccc2F)c2ccccc2n1Cc1ccc(F)cc1	-4	0%	2.8µM*	1%	2%	3.5µM*
O=C(Nc1ccccc1)c1cn2ccccc2n1	-8	4%	?	17%	nt	2.8µM*
COc1ccc(C[C@H]2CN3C(=NC[C@H]3Cc3ccccc3)N2CCNC(=O)CCC2CCCCC2)cc1	3	16%[57.1 µM]	-36%	27%[57.1 µM]	2%	6%
Cc1ccc(NC(=O)NC2CCCCCCC2)c(C)c1	nt	5%	-6%	22%	-5%	-22%
CC(C)c1ccc(C2N3CC4([N+](=O)[O-])CN2CC([N+](=O)[O-])(C3)C4(C)C)cc1 (stereo not drawn)	-1	3%	1%	31%	-2%	-2%
COc1ccc(-n2c(=S)[nH]c3sc(-c4ccccc4)cc3c2=O)c(OC)c1	3	-1%[57.1 µM]	3.5µM*	?	-7%	7.1µM*
O=C(Nc1cccc([N+](=O)[O-])c1)c1ccc2ccccc2c1O	0	-6%	-31%	9%	nt	2.8µM*
COc1cc2nc(N3CCN(C)CC3)nc(NC3CC3)c2cc1OC	nt	34%	nt	-15%	nt	nt
COc1ccc(NC(=S)NC(=O)/C=C/c2ccc(F)cc2)cc1	1	-3%	?	-2%	nt	-13%
O=C(NCc1ccco1)N1c2ccccc2Sc2ccccc21	2	9%	?	18%	1%	35µM*
Cc1cc(C(=O)Nc2ccccc2N2CCOCC2)ccc1[N+](=O)[O-]	0	-16%	-21%	-16%	-5%	-7%
Cc1cc(C)c(OCCCn2ccnc2)c(C)c1	2	4%	13µM*	0%	-2%	?
Oc1ccccc1CNc1ccc2c(c1)OCCO2	-2	5%[57.1 µM]	15%	5%[57.1 µM]	-1%	-16%
CCOC(=O)C(c1ccccc1)C(Nc1ccc(F)cc1)c1ccccn1 (stereo not drawn)	-1	-3%	17%	7%	-1%	11%
CCOc1cc(CO)cc(Br)c1OCC(N)=O	1	4%	-5%	18%	-1%	16%
CCOC(=O)C(C)Sc1nc(=O)n2cc(C)ccc2n1 (stereo not drawn)	0	10%[57.1 µM]	17%	8%[57.1 µM]	7%	25%
Cc1ccc(S(=O)(=O)N(C)C)cc1NC(=S)Nc1ccc2[nH]c(=O)[nH]c2c1	-1	0%	10%	?	-2%	-2%
CCCN(Cc1ccccc1)C(=S)Nc1ccc(C(C)=O)cc1	-1	2%	4.5µM*	-2%	3%	10µM*
N#Cc1ccc(-c2ccc(OCC3CNC(=O)O3)cc2)cc1 (stereo not drawn)	0	37%[57.1 µM]	nt	50%	-7%	nt
C=CCc1cccc(/C=N/NC(=O)CCC(=O)Nc2ccc(F)cc2)c1O	1	-4%	1µM*	14%	0%	1µM*
SMILES	FBPA coupling cs	TrxR1 substrate	RORgamma inh	rTrxR1 inhibitor	GALK inhibitor	Gal4-VP16 FLuc
CC(OC(=O)Cn1[nH]c(=O)c2ccccc2c1=O)C(=O)Nc1ccc(F)cc1 (stereo not drawn)	nt	2%	nt	2%	nt	nt
Oc1ccc(CNc2ccccc2F)c2cccnc12	-1	11%[57.1 µM]	10µM*	?	5%	?
COc1cccc2cc(C(C)N(CCCN3CCOCC3)C(=S)Nc3ccc(C)c(C)c3)oc12 (stereo not drawn)	0	-1%	11µM*	0%	-2%	?
Cc1ccc(NC(=O)N2CCN(c3cc(-c4noc(C)n4)ccc3C)CC2)c(C)c1	nt	5%[57.1 µM]	nt	22%[57.1 µM]	nt	nt
CCc1ccc(C2NC(=S)NC3=C2C(=O)CCC3)cc1 (stereo not drawn)	1	-22%	?	1%[57.1 µM]	0%	?
Oc1cccc(-c2nc3ccccc3s2)c1	-1	-4%[57.1 µM]	?	21%[57.1 µM]	1%	10µM*
COc1ccc(/C(C)=N/Nc2nc3ccccc3nc2C)cc1	-1	-7%	2.5µM*	9%	2%	13µM*
CC1CC(=S)Nc2ccccc2S1 (stereo not drawn)	-2	-6%[57.1 µM]	?	-23%[57.1 µM]	1%	4µM*
COC(=O)c1ccc(NC(=O)CCn2cccn2)cc1	nt	-3%[57.1 µM]	nt	-1%[57.1 µM]	nt	nt
O=C(c1ccccc1)c1c2c(cc3sc4ccccc4[n+]13)-c1cccc3cccc-2c13	0	-6%	?	?	1%	10µM*
CC1(C(=O)Nc2nnc(SCc3ccccc3)s2)Cc2ccccc2C(=O)O1 (stereo not drawn)	7	-3%	10µM*	2%	0%	-11%
COCC(=O)Nc1cccc(-c2ccc3nncn3n2)c1	0	6%	-36%	9%	-1%	-5%
Oc1c(C(c2ccc(Cl)cc2Cl)N2CCCC2)sc2nc(-c3ccco3)nn12 (stereo not drawn)	nt	-1%[57.1 µM]	nt	14%[57.1 µM]	nt	nt
Cc1ccccc1-n1c(-c2ccncc2)n[nH]c1=S	4	4%	13µM*	-6%	-2%	-18%
COc1ccc(CNS(=O)(=O)CCNC(=O)c2ccc(OC)cc2)cc1	nt	5%[57.1 µM]	nt	5%[57.1 µM]	nt	nt
CC(=O)NC(Nc1c(C)n(C)n(-c2ccccc2)c1=O)C(Cl)(Cl)Cl (stereo not drawn)	2	1%	-23%	56µM*	14%	4%
CCCCN(CCCC)C(=S)N/N=C/c1c(C)[nH]n(-c2ccccc2)c1=O	-9	-14%	1.6µM*	?	0%	5µM*
C#CCOC(=O)c1ccccc1C(=O)n1nnc2ccccc21	-9	5%	18µM*	?	0%	?
C=CCOc1cccc(C(=O)/C=C2/C(=O)Nc3ccccc32)c1	1	-2%	13µM*	-13%	-4%	?
COC(=O)CCCC1=CC2=C(c3ccccc3)C(=O)C(C)(OC(=O)C3CCCC3)C(=O)C2=CN1CCN1CCOCC1 (stereo not drawn)	-35*!	11%[57.1 µM]	-2%	7%[57.1 µM]	2%	-18%
Cc1ccc(NC(=S)Nc2ccc3[nH]c(=O)[nH]c3c2)cc1C	3	-3%	11µM*	-3%	5%	?
CCOCCCNC(=S)N1C2CCC1CC(NC(=O)Nc1ccc(C(=O)OCC)cc1)C2 (stereo not drawn)	1	4%[57.1 µM]	25%	23%[57.1 µM]	9%	-15%
